Neddylation inh: inhibitors of human cullin neddylation | P61081+Q13564 | TR-FRET cullin neddylation, biochemical | calls only at 25 µM | 0.58% of 360,000 active; in the data active means inhibition above about 36%
UHRF1 MBD2 ctr: blocks human UHRF1 binding to methylated DNA; UHRF1 binding to methylated oligo, TR-FRET; 0.75% of 370,000 active; Q96T88; inhibition, % at 4.4 µM; AID 687016; in the data active means inhibition above about 21%;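 further: UHRF1 SRA domain binding a hemimethylated CpG hairpin DNA probe; 0% = median of test compound wells and 100% = reference inhibitor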
Target sequence (Q96T88 whole entry, looked up, the tested form may be a part): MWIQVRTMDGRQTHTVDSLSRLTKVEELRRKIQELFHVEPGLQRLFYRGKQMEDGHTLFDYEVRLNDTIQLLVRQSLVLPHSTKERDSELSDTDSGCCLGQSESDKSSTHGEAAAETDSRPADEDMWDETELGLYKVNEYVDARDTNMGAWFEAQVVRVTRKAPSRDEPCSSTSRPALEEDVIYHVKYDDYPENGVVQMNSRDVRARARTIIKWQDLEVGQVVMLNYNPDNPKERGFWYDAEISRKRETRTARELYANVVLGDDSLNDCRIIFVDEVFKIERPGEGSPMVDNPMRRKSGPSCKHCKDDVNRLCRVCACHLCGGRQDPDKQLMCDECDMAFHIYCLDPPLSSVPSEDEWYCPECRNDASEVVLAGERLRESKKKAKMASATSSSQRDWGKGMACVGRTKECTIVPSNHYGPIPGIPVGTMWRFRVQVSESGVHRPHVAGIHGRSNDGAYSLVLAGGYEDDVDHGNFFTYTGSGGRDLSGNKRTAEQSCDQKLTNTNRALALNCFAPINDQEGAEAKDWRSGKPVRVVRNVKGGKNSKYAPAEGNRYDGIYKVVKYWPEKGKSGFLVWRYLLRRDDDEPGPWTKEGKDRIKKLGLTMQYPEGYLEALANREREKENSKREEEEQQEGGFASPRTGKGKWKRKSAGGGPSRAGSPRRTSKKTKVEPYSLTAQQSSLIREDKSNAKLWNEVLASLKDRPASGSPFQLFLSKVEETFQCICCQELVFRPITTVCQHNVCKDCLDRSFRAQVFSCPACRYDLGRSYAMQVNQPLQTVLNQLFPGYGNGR
UBC13 polyUb: blocks human UBC13 polyubiquitin chain formation. P61088. TR-FRET. inhibition, % at 20 µM. 0.47% of 330,000 active. AID 485273; in the data active means inhibition above about 45%, passing the limit was not always enough
MBD2 DNA inh: inhibitors of human MBD2 binding to methylated oligonucleotide | TR-FRET | inhibition, % at 4.4 µM | 0.31% of 370,000 active | AID 686964; in the data active means inhibition above about 13%
Starred values were filed as active, the others as inactive; i = inactive; . = no result given; + = active, no number. Compounds with a hit are over-represented: about 1.8% of the library has one in this group of screens.

SMILES	Neddylation inh	UHRF1 MBD2 ctr	UBC13 polyUb	MBD2 DNA inh
Fc1ccc(C[n+]2c(-c3ccccc3)cc(-c3ccccc3)cc2-c2ccccc2)cc1	.	16	34	8
N#CC1=C(N)Oc2c(c(=O)oc3ccccc23)C1c1ccc(OC(=O)N2CCOCC2)cc1 (configuration not stated)	i	38*	1	4
CC(=O)c1ccc2c(c1)C1C(Cl)C(Sc3ccccc3[N+](=O)[O-])CC1C(C(=O)O)N2 (configuration not stated)	i	9	.	4
Clc1ccc(C[n+]2c(-c3ccccc3)cc(-c3ccccc3)cc2-c2ccccc2)cc1	.	-2	47*	2
Cc1sc2ncnc(N3CCC(C(=O)Nc4ccc(C#N)c(Cl)c4)CC3)c2c1C	i	-1	-2	-6
CC(Cc1cccs1)NCc1ccccc1 (configuration not stated)	i	29*	-14	0
CN[C@@H]1C[C@@H](c2ccc(Cl)c(Cl)c2)c2ccccc21	.	.	46*	.
S=C1CN=C(c2ccccc2)c2cc(Cl)ccc2N1	i	0	-2	2
COC(=O)C1=C(c2ccc3ccccc3c2)C[C@@H]2CC[C@H]1N2C(=O)N1CCC(C)CC1	i	.	2	.
COc1cccc(N2C(=O)/C(=C/c3ccc(C)o3)C(=O)NC2=S)c1	i	1	-15	1
Cc1cccc(OCCn2cccc2/C=C2/C(=O)NC(=O)N(Cc3ccco3)C2=O)c1	i	49*	-12	4
CC(C)(C)n1nnnc1C(c1cc2ccccc2o1)N1CCC2(CC1)C(=O)NCN2c1ccccc1 (configuration not stated)	i	-1	.	-1
O=C1NCN(c2ccccc2)C12CCN(C(c1cc3ccccc3o1)c1nnnn1C1CCCCC1)CC2 (configuration not stated)	i	23*	.	8
CC(C)c1ccc(N2C(=O)NC(=O)/C(=C\C=C\c3ccco3)C2=O)cc1	.	24*	-30	3
CCN1CCN(c2nc([N+](=O)[O-])nn2C)CC1	i	-2	-6	-1
CCCc1cc(=O)oc2cc(OCC(=O)N3CCC(C(=O)O)(c4ccccc4)CC3)ccc12	+	3	3	3
Cc1cc(/C=C2\C(=O)NC(=O)N(c3cccc(F)c3)C2=O)c(C)n1-c1cc(C(=O)O)cc(C(=O)O)c1	i	33*	-18	6
Cc1cc(/C=C2\C(=O)NC(=O)N(c3ccc(Cl)cc3)C2=O)c(C)n1-c1cccc(C(=O)O)c1	i	6	-13	5
O=C1NC(=O)N(c2ccccc2)C(=O)/C1=C/c1coc2ccc(O)cc2c1=O	i	27*	6	5
COc1cc2c(cc1O)C[C@H]1NCCc3cc4c(c-2c31)OCO4	+	30*	-43	23*
CCOc1ccc(C2C(C#N)=C(N)Oc3c2c(=O)oc2ccccc32)cc1 (configuration not stated)	i	1	9	0
Cn1c(O)c(/C=C2\C=c3ccccc3=NC2=O)c(=O)n(C)c1=O	i	75*	5	-5
COc1ccc(CN2C(=O)NC(=O)/C(=C\c3ccco3)C2=O)cc1	i	13	-36	3
COC(=O)C1=C(c2ccc(C(C)=O)cc2)C[C@@H]2CC[C@H]1N2C(=O)N1CCC(O)(c2ccc(Cl)cc2)CC1	i	0	-12	2
CSc1nc2ccccc2c(=O)n1-c1cccnc1	i	-1	4	4
SMILES	Neddylation inh	UHRF1 MBD2 ctr	UBC13 polyUb	MBD2 DNA inh
CC12CCC3c4ccc(OC(=O)N(CCCl)CCCl)cc4CCC3C1CCC2O (configuration not stated)	i	-2	.	-6
O=C(NCCN1CCC2(CC1)C(=O)NCN2c1ccccc1)c1ccc(Cl)c(Cl)c1	.	-5	.	2
COc1ccc(CCN)cc1O	i	-1	-20	-3
ClC1=CCC2CN(CCN3CCCCC3)CC2C1 (configuration not stated)	i	2	10	0
CCOC(=O)[C@]1(C#N)[C@@H]2C=CC(C(N)=O)=CN2[C@@H](C(N)=O)[C@@H]1c1ccc(F)cc1	i	-6	5	0
O=P(O)(Oc1ccccc1)c1ccccc1	i	21*	.	8
CC12CC(O)C3C(CCC4=CC(=O)CCC43C)C1CCC2=O (configuration not stated)	i	2	.	-1
CN(C)[C@@H]1C(=O)C(C(N)=O)=C(O)[C@@]2(O)C(=O)C3=C(O)c4c(O)cccc4[C@@](C)(O)[C@H]3[C@H](O)[C@@H]12	i	67*	-16	35*
CCC1C(C#N)=C(N)Oc2c1c(=O)oc1ccccc21 (configuration not stated)	i	1	2	0
O=C(NC(=S)N1C[C@H]2C[C@H](C1)c1cccc(=O)n1C2)c1ccc(Cl)cc1Cl	i	91*	5	4
Fc1ccc(CCNCc2ccc(Br)cc2)cc1	i	35*	9	2
NCC(CC(=O)O)c1ccc(Cl)cc1 (configuration not stated)	i	25*	8	9
NCCc1cc(O)c(O)cc1O	i	58*	.	25*
CCc1ccc(N2C(=O)NC(=O)/C(=C/c3cccn3CCOc3ccc(C)cc3)C2=O)cc1	i	0	-11	2
CCOc1cccc(N2C(=O)/C(=C/c3ccco3)C(=O)NC2=S)c1	i	50*	-2	12
O=C1NC(=O)N(Cc2ccco2)C(=O)/C1=C\c1cccn1CCOc1ccc(Cl)cc1	i	55*	-28	2
O=C(O)c1cccc2c1NC(C(=O)O)C1CC(Sc3ccccc3[N+](=O)[O-])C(Cl)C21 (configuration not stated)	i	62*	.	21*
CCCCNC(C)Cc1ccccc1 (configuration not stated)	i	0	5	4
COc1cc2c(cc1OC)-c1c(OC)c(OC)cc3c1C(C2)N(C)CC3 (configuration not stated)	i	34*	-129	13
COC(=O)C(O)(c1ccc(NC(=O)NC2CCCCC2)cc1)C(F)(F)F (configuration not stated)	i	0	0	0
Cc1cc(/C=C2\C(=O)NC(=O)N(c3ccc(Br)cc3)C2=O)c(C)n1-c1cc(C(=O)O)cc(C(=O)O)c1	i	44*	-7	11
C=COCCn1c(C)c(C(=O)OCC)c2cc(O)ccc21	i	2	-4	-2
Cc1cc(/C=C2/C(=O)NC(=O)N(Cc3ccco3)C2=O)c(C)n1-c1ccccc1	i	45*	-13	7
COc1ccc(/C=C2/C(=O)N(Cc3ccco3)C(=O)N(C(C)C)C2=O)cc1	i	32*	-34	1
O=P(O)(O)Oc1ccccc1P(=O)(c1ccccc1)c1ccccc1	i	1	6	-1
CC(C)CC1C(C#N)=C(N)Oc2c1c(=O)oc1ccccc21 (configuration not stated)	i	76*	3	-2
Fc1ccc(CNCCc2ccccc2F)cc1	i	0	-3	1
